# Measured values as given in PubChem BioAssay AID686979 (National Center for Advancing Translational Sciences (NCATS), 2013).
# Screen size: about 420,000 compounds; about 50,000 (12%) were called active. Roughly 26% stayed inconclusive and do not appear here. Many of the other results were omitted from the sample, so actives are more common in it than they were. Values without a mark were called inactive. Calls come from the whole dose curve; as a rule, active = well fitted inhibition curve with a large enough effect; inconclusive = small, poorly fitted or top-dose-only effect; inactive = flat fitted curve, though single readings scatter.
# Experiment: qHTS for Inhibitors of human tyrosyl-DNA phosphodiesterase 1 (TDP1): qHTS in cells in presence of CPT; note: nearly all actives have a fitted effect of over 55% in size
# Conditions: chicken DT40 Tdp1-/-;hTDP1 cells + 20 nM CPT, ATP luminescence, 48 h; series mostly up to 46.2 µM; activity change, negative = growth inhibition: at the top concentration
# Summary of the method: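 Chicken DT40 Tdp1-/- cells stably complemented with human TDP1 were seeded at 400 cells/well in medium containing 20 nM camptothecin, exposed to pin-transferred compounds, and grown at 37 °C for at least 48 hr. Viability was read as ATP luminescence.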
# % is set by controls: 0 for no effect and ±100 for the full control effect; potency is the fitted concentration of half-maximal effect.
SMILES,"activity change, negative = growth inhibition [%]",Potency
CSc1nc2nc3c(c(=O)n2[nH]1)CCC3,-5.28,
CC(C)(C)n1cnnc1Sc1ccc([N+](=O)[O-])cn1,20.6,
CCOC(=O)C1(CCOc2ccccc2)CCN(Cc2ccc(C#CCCO)cc2)CC1,,18.4 µM (active)
COc1ccc(C(=O)Nc2c(Cl)cc(Cl)cc2C(=O)N2CCC(C)CC2)cc1,-13.5,
CCC(=O)N(Cc1ccccc1)c1ccccn1,-1.38,
CC(=O)c1nnn(-c2ccc(Cl)cc2C#N)c1C,0,
CCOC(=O)c1ccc2[nH]c(C)c(CN3CCN(C)CC3)c(=O)c2c1,12.7,
Oc1ccc(/C=N/NC2=NCCCCC2)c(O)c1,1.13,
CCCN1C2CCCC1CC(NC(=O)c1cccc(OC)c1)C2 (stereo unspecified),-5.4,
COc1ccc(NS(=O)(=O)c2ccc(F)cc2F)cn1,5.59,
COc1cccc(-c2cc(C(=O)N/N=C/c3ccc(OC)c(COC(C)=O)c3)c3ccccc3n2)c1,,8.2 µM (active)
O=C(Nc1cccc(Cl)c1)C1CCCN(c2cnccn2)C1 (stereo unspecified),-16.5,
CC1(C(=O)NS(=O)(=O)c2ccc3ccccc3c2)CCN1C(=O)C1(c2ccc(Cl)cc2)CCC1 (stereo unspecified),-24.2,
COc1ccc(N(CC(=O)NCC2CCCO2)C(=O)CCC(=O)Nc2nccs2)c(OC)c1 (stereo unspecified),-4.44,
NC(=O)C1CCN(C(=O)/C(=C/c2ccco2)NC(=O)c2ccccc2)CC1,14.3,
COc1ccc(NC(=O)CCCC(=O)c2ccccc2)cc1,5.35,
CCN(CC)C(=O)c1nc[nH]c1C(=O)N(C)Cc1ccccc1,4.56,
COc1cccc(CC(=O)OCC(=O)NCc2ccc3c(c2)OCO3)c1,-6.33,
O=C(Nc1nnc(-c2ccccc2F)s1)c1ccccc1F,8.72,
COC(=O)c1sc(N2CCN(Cc3ccccc3)CC2)nc1N,1.92,
C=CCNC(=O)c1ccc2c3n(nc2c1)-c1ccc(C)cc1CO3,,20.6 µM (active)
COc1ccc(C2CC(=O)Nc3c2c(=O)nc2c(C)cccn32)cc1OC (stereo unspecified),-19.8,
c1csc(-c2cn3c(n2)SCC3)c1,1.97,
Cc1cc2nc(-c3ccc(NC(=O)c4cc5ccccc5o4)cc3)oc2cc1C,-6.85,
C#Cc1ccc([C@@H]2C=C(C(=O)O)O[C@H](OCCCCO)C2)cc1,-6.55,
COc1ccc(OC)c(CN2C(=O)CCC2(C)c2nnnn2Cc2ccccc2)c1 (stereo unspecified),-24.7,

SMILES,"activity change, negative = growth inhibition [%]",Potency
Cc1ccc(SCC(=O)c2sc(-c3ccccc3)nc2C)cc1,-15.9,
O=[N+]([O-])c1ccccc1/C=C/CN1CCC(O)CC1,-8.2,
COc1ccc(CN(C)C(=O)Cc2ccsc2)c(OC)c1OC,4.57,
CC(=O)Nc1ccc(Sc2ccccc2C(=O)N2CCCC2)cn1,-23.3,
COc1ccc(Cc2nc3ccc(C(=O)NCc4ccc(OC)cc4OC)cc3o2)cc1,,16.4 µM (active)
Cc1ccc(SCC(=O)NNC(=O)c2ccc(S(C)(=O)=O)cc2)cc1,4.79,
c1ccc(-c2noc(-c3cccs3)n2)nc1,,8.2 µM (active)
CCCn1cc(S(=O)(=O)c2ccc(C)cc2)c(=O)c2cc(OCC)ccc21,-18.5,
Cc1cc(C(=O)Cn2cnc3cc([N+](=O)[O-])ccc3c2=O)c(C)n1CC1CCCO1 (stereo unspecified),,14.6 µM (active)
CCCN1CCc2nc(N3CCN(C)CC3)ncc2C1,-2.71,
COc1ccc(N(CC(=O)NC2CCCC2)C(=O)CS(=O)CC(=O)Nc2ccc3c(c2)OCO3)cc1 (stereo unspecified),-3.24,
CC(=O)c1ccc(Oc2cc(C)nc(-n3nc(C)cc3C)n2)cc1,,0.731 µM (active)
Cc1ccc(CNC(=O)C2CCCN2S(=O)(=O)c2ccc3c(c2)C(C)(C)C(=O)N3C)cc1 (stereo unspecified),-4.08,
CC(Oc1ccc(Cl)cc1)C(=O)Nc1ncccn1 (stereo unspecified),-7.6,
O=C(CSc1ccccc1)Nc1cccc(S(=O)(=O)N2CCOCC2)c1,-26.4,
Cc1n[nH]c(=O)c2c(NC(=O)COC(=O)c3ncc(Cl)c(Cl)c3Cl)oc(C)c12,5.53,
O=C(O)C1=C(C(=O)O)C2CCC1C2,0.326,
S=c1[nH]nc(NCCc2ccccc2)s1,-3.43,
COc1cc2c(cc1OC)CN(C(=O)c1cc(=O)c3ccccc3o1)CC2,,4.11 µM (active)
COc1ccccc1C1CCN(c2ccc([N+](=O)[O-])cn2)CC1,-0.392,
Cc1cc(SCc2c(F)cccc2Cl)nc(=O)[nH]1,0.592,
CCc1ccccc1NS(=O)(=O)c1ccc2nc(-c3ccccc3)[nH]c2c1,,20.6 µM (active)
CC(C)(C)C(=O)Cn1c(NCCO)nc2ccccc21,-3.07,
Cc1ccccc1N1CC(C(=O)Nc2ccc3c(c2)OCO3)CC1=O (stereo unspecified),-10.8,
NC(=O)C1CCCN(CC(=O)N2CCN(c3ccccc3)CC2)C1 (stereo unspecified),-9.01,
